Results from PubChem BioAssay AID624405 (Broad Institute, 2012).
Hit rate of the full screen: of about 1,900 compounds, about 250 (13%) were called active. Not shown: some 4% with an inconclusive outcome.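 Rule for the calls: active = fitted curve reaches 40% rescue activity at or below the top valid dose, in every test run; inconclusive = test runs disagree, some active and some inactive; inactive = every run misses the threshold or moves the wrong way.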 Only a sample is shown. A call without a number means that no potency is given here. Potency and affinity values are given separately.

Test: rescue of simvastatin-induced ATP loss – cell-based, C2C12 myotubes, ATP luminescence, cherry pick, dose response (AID 624405);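 note: myotubes are challenged with simvastatin at 10 µM to lower ATP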
Settings: 48 h, scaled: DMSO wells 0, geranylgeraniol wells 100; series mostly up to 19.5 µM
With Cc1ccc(CNC(=O)CNS(=O)(=O)c2cccc3nsnc23)cc1 the outcome was “inactive”.
In the case of COc1ccc(S(=O)(=O)Nc2ccc3c(c2)C(=O)N([C@H](C)CO)C[C@@H](C)[C@H](CN(C)S(=O)(=O)c2ccc(F)cc2)OCCCC[C@H](C)O3)cc1, the outcome is reported as “inactive”.
With CNC[C@@H]1Oc2ccc(NS(=O)(=O)c3c(C)noc3C)cc2C(=O)N([C@@H](C)CO)C[C@@H]1C the outcome was “inactive”.
For Cc1nc(CSc2ccc(Cl)cc2)cc(N2CC(C)OC(C)C2)n1 (stereo not given), the outcome was “inactive”.
For CC1CC(C)CN(CCCNC(=O)c2ccc3c(c2)NC(=O)C(N2CCCCC2)S3)C1 (stereo not given), the outcome was “inactive”.
In the case of Cc1ccc(NC(=O)c2cc(-c3cccs3)on2)cc1, the outcome is reported as “inactive”.
For O=C(Nc1cc(Br)ccc1O)c1cc(-c2cccs2)on1, the outcome was “inactive”.
With CC(=O)c1cccc(NC(=O)c2cc(-c3cccs3)on2)c1 the outcome was “inactive”.
In the case of O=C(Nc1cccc(C(F)(F)F)c1)c1cc(-c2cccs2)on1, the outcome is reported as “inactive”.
For CCN(CCCNC(=O)C1CCC(=O)N1C(C)C)c1cccc(C)c1 (stereo not given), the outcome was “inactive”.
In the case of Cc1noc(C)c1S(=O)(=O)Nc1ccc2c(c1)C(=O)N([C@@H](C)CO)C[C@H](C)[C@H](CN(C)Cc1ccc3c(c1)OCO3)O2, the outcome is reported as “inactive”.
With O=C(Nc1ccccc1)Oc1cccc2cccnc12 the outcome was “inactive”.
For COc1ccccc1NS(=O)(=O)c1cccc(NC(=O)c2ccc3ccccc3n2)c1, the outcome was “inactive”.
For COc1ccc(S(=O)(=O)Nc2ccccc2C(=O)NC(C)(C)C)cc1OC, the outcome was “inactive”.
With C#CCOC(=O)c1ccccc1C(=O)N(CC)CC the outcome was “inactive”.
With O=C(CCN1CCc2ccccc21)c1ccc2c(c1)OCCO2 the outcome was “inactive”.
With COc1ccc(C2CC(=O)Oc3c(C(CCN4CCCCC4)c4ccc(N(C)C)cc4)c(OC)cc(OC)c32)cc1 (stereo not given) the outcome was “inactive”.
With O=C(Nc1cnn(Cc2ccccc2)c1)c1cc2nc(-c3ccco3)cc(C(F)(F)F)n2n1 the outcome was “inactive”.
With COc1ccc(S(=O)(=O)Nc2cccc3c2O[C@H](CN(C)CC2CCCCC2)[C@H](C)CN([C@H](C)CO)C3=O)cc1 the outcome was “inactive”.
With Cc1cc(NC(=O)COC(=O)C2CCN(S(=O)(=O)c3c(Cl)cccc3Cl)CC2)no1 the outcome was “inactive”.
With N#Cc1ccc(-c2nnnn2-c2ccc3c(c2)OCO3)cc1 the outcome was “inactive”.
With COc1ccccc1N(CC(=O)Nc1ccc2c(c1)OCCO2)S(C)(=O)=O the outcome was “inactive”.
For COC(=O)c1ccccc1NC(=O)c1ccccc1OC, the outcome was “inactive”.
With Cc1noc(C)c1S(=O)(=O)N1CCC(C(=O)N2CCN(c3ccccc3Cl)CC2)CC1 the outcome was “inactive”.
With C[C@@H]1CCCCO[C@H](CN(C)CC2CCCCC2)[C@@H](C)CN([C@H](C)CO)C(=O)c2cc(NC(=O)CCCN(C)C)ccc2O1 the outcome was “inactive”.
